# In PubChem BioAssay:
# “And” between values parts separate entries of the source, which are not always exact repeats. Identical values can stand only once. Results filed as inconclusive are left out. The source made the active and inactive calls.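 Rule for the calls, unless noted: active = normalized viability below 100% at a tested concentration; inactive = the rest.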
# How the values were obtained:
# [1] = viability loss in pontine glioma line – cell-based, SU-DIPG-XXV, MIPE5.0, CellTiter-Glo, qHTS, dose response (AID 1347065; cut-off not given, nearly all actives have AC50 up to about 26 µM;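 note: cells exposed to compound for 48 hours before ATP readout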); conditions: CellTiter-Glo ATP luminescence
# [2] = SU-DIPG-VI glioma cell viability, MIPE4.0 library, CellTiter-Glo luminescence, qHTS (AID 1347066; cut-off not given, nearly all actives have AC50 up to about 30 µM;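 note: cells exposed to compound for 48 hours before readout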); conditions: CellTiter-Glo ATP luminescence
# [3] = JHH-DIPG-1 glioma cell viability, MIPE5.0 library, CellTiter-Glo luminescence, qHTS (AID 1347067; cut-off not given, nearly all actives have AC50 up to about 26 µM;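 note: cells exposed to compound for 48 hours before readout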); conditions: JHH-DIPG-1 glioma viability, CellTiter-Glo ATP luminescence
# [4] = SU-DIPG-XXV glioma cell viability, MIPE5.0 library, qHTS (AID 1347068; cut-off not given, nearly all actives have IC50 up to about 30 µM)
# [5] = phospholipid biosynthesis inhibitors in animal cells, primary screen, cell-based, LOPAC library, screen 4 (AID 1347384; call rule not given here); conditions: phospholipid biosynthesis inhibition screen, at 10 µM
# [6] = survival rescue of mitochondrial mutant cells in low glucose, primary screen, MELAS cybrids, Rieske KO mouse fibroblasts, CellTiter-Glo (AID 1508586;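 active = mean z-score across replicates of 1.96 or higher in either the MELAS or the Rieske mutant cell line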;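 note: z relative to plate mean and SD of compound and empty wells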)
# [7] = molecular target: NAD(+) hydrolase SARM1 (Homo sapiens) (UniProt Q6SZW1); assay: SARM1 TIR NADase inhibitors, cell lysate, NAD-Glo luminescence (AID 1508614;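 active = compound whose remaining NAD level is above about 45 nM, limit read from the data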;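 note: higher remaining NAD means stronger inhibition of SARM1 NADase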); conditions: SAM-TIR HEK293T lysate NADase, at 1 µM, stronger effect = higher value
# [8] = molecular target: Mitogen-activated protein kinase 7 (Homo sapiens) (UniProt Q13164); assay: ERK5 transactivation activators in reporter cells, primary screen, cell-based, HTS (AID 1508626;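 active = luciferase signal above three times the same-plate solvent-only control wells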;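 note: luciferase driven by Gal4-ERK5 fusion binding five Gal4 sites before minimal TATA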); conditions: HeLa Gal4-ERK5 transactivation, 18 h, at 5 µM, stronger effect = higher value
# [9] = viability rescue of complex I mutant cybrids, primary screen, cell-based, galactose medium, ATP luminescence (AID 1645843;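 active = z-score of at least 1.8 in each of two replicates, scored against plate mean and spread of sample wells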;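 note: positive z means more ATP and so rescue of galactose-driven cybrid death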); conditions: complex I mutant cybrid cells, 72 h, stronger effect = higher value
# [10] = ovarian cancer cell viability with rucaparib, profiling panel, oncology-focused library, rucaparib conditional (AID 1508598); conditions: patient-derived ovarian cancer cells, CellTiter-Glo viability, 144 h, stronger effect = lower value
# [11] = LFS_MB_P medulloblastoma growth inhibition, cell-based, chromothripsis tumors, cisplatin or BGB combos (AID 1671449; in the data active = inhibition above about 80%;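 note: cells exposed for 96 hours; 0% = vehicle DMSO and 100% = killing by high DMSO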); conditions: LFS_MB_P medulloblastoma cells
# [12] = HDN33 neuroblastoma growth inhibition, cell-based, chromothripsis tumors, cisplatin or BGB combos (AID 1671450; in the data active = inhibition above about 80%;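 note: cells exposed to compound for four days; 0% = vehicle DMSO and 100% = cell killing by high DMSO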); conditions: HDN33 neuroblastoma cells, stronger effect = higher value
# [13] = ICB984 medulloblastoma cell growth inhibition, synergistic combos for chromothripsis tumors, cisplatin or BGB combos (AID 1671451; call rule not given here;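 note: cells exposed for 96 hours before readout; 0% = vehicle DMSO and 100% = killing by high DMSO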); conditions: ICB984 medulloblastoma cells, drug combinations, stronger effect = higher value
# [14] = LFS_MB_1R medulloblastoma cell growth inhibition, synergistic combos for chromothripsis tumors, cisplatin or BGB combos (AID 1671452; in the data active = inhibition above about 80%;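 note: cells exposed for 96 hours before readout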); conditions: LFS_MB_1R medulloblastoma cells, stronger effect = higher value
# [15] = HTB85 osteosarcoma cell growth inhibition, synergistic combos for chromothripsis tumors, BGB or cisplatin IC20 combos (AID 1671453; in the data active = inhibition above about 80%;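 note: cells exposed for 96 hours before readout; 0% = vehicle DMSO and 100% = high DMSO killing control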); conditions: HTB85 osteosarcoma cells, drug combinations, stronger effect = higher value
# [16] = CRL2098 osteosarcoma cell growth inhibition, synergistic combos for chromothripsis tumors, BGB or cisplatin IC20 combos (AID 1671454; in the data active = inhibition above about 80%;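 note: cells exposed for 96 h before readout; 0% = vehicle DMSO and 100% = killing by high DMSO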); conditions: CRL2098 osteosarcoma cells, drug combinations, stronger effect = higher value
# [17] = HD-MB03 medulloblastoma cell growth inhibition, synergistic combos for chromothripsis tumors, BGB or cisplatin IC20 combos (AID 1671455; in the data active = inhibition above about 83%;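 note: 0% = vehicle DMSO and 100% = high DMSO as cytotoxic control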); conditions: HD-MB03 medulloblastoma cells, stronger effect = higher value
# [18] = inhibitors of Cryptococcus chitosan production, flow cytometry, Cibacron Brilliant Red staining (AID 1347148; call rule not given here;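 note: compound exposure lasted three days at 37 degrees C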); conditions: Cryptococcus neoformans chitosan, stronger effect = lower value; at 10 µM unless noted
# [19] = MELAS cybrid survival, CellTiter-Glo 48 h, stronger effect = higher value
# [20] = Rieske KO mouse fibroblast survival, CellTiter-Glo 72 h
# [21] = measured here: combination with BGB IC40, at 0.05 µM
# Chain of Mitogen-activated protein kinase 7 (Homo sapiens) (Q13164 whole entry, looked up, the tested form may be a part): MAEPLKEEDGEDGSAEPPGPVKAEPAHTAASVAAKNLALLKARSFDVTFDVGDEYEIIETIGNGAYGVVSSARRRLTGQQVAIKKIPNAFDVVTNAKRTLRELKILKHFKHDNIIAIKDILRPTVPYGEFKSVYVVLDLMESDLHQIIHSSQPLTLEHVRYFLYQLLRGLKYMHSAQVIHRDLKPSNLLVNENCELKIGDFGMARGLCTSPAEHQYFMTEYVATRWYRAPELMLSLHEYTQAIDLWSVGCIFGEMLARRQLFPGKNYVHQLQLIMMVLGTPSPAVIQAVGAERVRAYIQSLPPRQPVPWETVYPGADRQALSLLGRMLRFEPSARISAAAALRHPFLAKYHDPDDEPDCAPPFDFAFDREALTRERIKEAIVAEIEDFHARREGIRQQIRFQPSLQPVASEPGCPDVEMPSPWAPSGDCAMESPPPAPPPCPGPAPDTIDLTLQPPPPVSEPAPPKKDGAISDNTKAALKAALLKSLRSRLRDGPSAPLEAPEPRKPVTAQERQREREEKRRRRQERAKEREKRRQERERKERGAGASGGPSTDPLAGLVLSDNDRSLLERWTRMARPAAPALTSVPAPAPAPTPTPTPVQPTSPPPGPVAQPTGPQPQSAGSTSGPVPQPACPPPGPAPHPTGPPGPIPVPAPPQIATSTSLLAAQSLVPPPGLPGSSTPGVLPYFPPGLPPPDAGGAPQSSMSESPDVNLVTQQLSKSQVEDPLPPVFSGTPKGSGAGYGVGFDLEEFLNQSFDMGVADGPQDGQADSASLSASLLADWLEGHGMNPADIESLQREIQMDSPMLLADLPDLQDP
# Chain of NAD(+) hydrolase SARM1 (Homo sapiens) (Q6SZW1 whole entry, looked up, the tested form may be a part): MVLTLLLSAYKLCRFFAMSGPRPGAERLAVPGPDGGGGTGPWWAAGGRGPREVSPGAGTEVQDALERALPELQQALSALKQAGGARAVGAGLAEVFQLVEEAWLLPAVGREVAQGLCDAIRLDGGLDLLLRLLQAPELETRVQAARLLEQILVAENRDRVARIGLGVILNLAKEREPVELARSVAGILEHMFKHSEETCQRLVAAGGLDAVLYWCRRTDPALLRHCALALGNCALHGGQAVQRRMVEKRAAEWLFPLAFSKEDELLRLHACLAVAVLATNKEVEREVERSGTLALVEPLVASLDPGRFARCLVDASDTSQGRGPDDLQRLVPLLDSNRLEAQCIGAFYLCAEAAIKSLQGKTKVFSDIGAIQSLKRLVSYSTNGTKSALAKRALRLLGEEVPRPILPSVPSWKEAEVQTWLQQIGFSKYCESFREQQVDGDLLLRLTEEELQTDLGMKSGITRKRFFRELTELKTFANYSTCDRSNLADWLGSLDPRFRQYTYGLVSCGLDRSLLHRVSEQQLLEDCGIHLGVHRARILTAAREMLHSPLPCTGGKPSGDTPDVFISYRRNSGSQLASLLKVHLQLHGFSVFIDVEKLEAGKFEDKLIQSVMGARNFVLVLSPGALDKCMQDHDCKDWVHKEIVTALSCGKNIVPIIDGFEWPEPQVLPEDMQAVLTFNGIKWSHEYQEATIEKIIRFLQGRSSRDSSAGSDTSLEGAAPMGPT
smiles,measurement,setting,value
Cc1cc(C(C)(C)C)cc(C)c1CC1=NCCN1,outcome,[1],inactive
same,outcome,[2],inactive
same,outcome,[3],inactive
same,outcome,[4],inactive
same,outcome,[5],inactive
same,z-score,[6]; [19],0.304 (inactive) and -0.439 (inactive) and 0.446 (inactive)
same,z-score,[6]; [20],0.616 and -0.336 and 0.511
same,remaining NAD,[7],10 nM (inactive)
same,luciferase signal,[8],44 AU (inactive)
same,z-score,[9],-0.37 (inactive) and 0.085 (inactive)
CC[N+](CC)(CC)CCOc1cccc(OCC[N+](CC)(CC)CC)c1OCC[N+](CC)(CC)CC,outcome,[1],inactive
same,outcome,[2],inactive
same,outcome,[3],inactive
same,outcome,[4],inactive
same,outcome,[5],inactive
same,z-score,[6]; [19],-0.318 (inactive) and -0.405 (inactive) and -0.918 (inactive)
same,z-score,[6]; [20],0.619 and -0.334 and -0.59
same,remaining NAD,[7],10 nM (inactive)
same,luciferase signal,[8],216 AU (active)
same,z-score,[9],0.34 (inactive) and 0.415 (inactive)
Cc1nc2ccc(CN(C)c3ccc(C(=O)N[C@@H](CCC(=O)O)C(=O)O)s3)cc2c(=O)[nH]1,outcome,[1],inactive
same,outcome,[2],inactive
same,outcome,[3],inactive
same,outcome,[4],inactive
same,z-score,[6]; [19],-0.789 (inactive)
same,z-score,[6]; [20],-1.02
same,viability,"[10]; at 0.000305 µM, OCI-C5x cells, with rucaparib 10 µM, 100% = cells with rucaparib alone",114% (inactive)
same,viability,"[10]; at 0.000305 µM, OCI-C5x cells, without rucaparib",92.6% (active)
same,viability,"[10]; at 0.000305 µM, OCI-P5x cells, with rucaparib 20 µM, 100% = cells with rucaparib alone",107% (inactive)
same,viability,"[10]; at 0.000305 µM, OCI-P5x cells, without rucaparib",104% (inactive)
same,viability,"[10]; at 0.00122 µM, OCI-C5x cells, with rucaparib 10 µM, 100% = cells with rucaparib alone",115% (inactive)
same,viability,"[10]; at 0.00122 µM, OCI-C5x cells, without rucaparib",84.6% (active)
same,viability,"[10]; at 0.00122 µM, OCI-P5x cells, with rucaparib 20 µM, 100% = cells with rucaparib alone",108% (inactive)
same,viability,"[10]; at 0.00122 µM, OCI-P5x cells, without rucaparib",106% (inactive)
same,viability,"[10]; at 0.00488 µM, OCI-C5x cells, with rucaparib 10 µM, 100% = cells with rucaparib alone",72.8% (active)
same,viability,"[10]; at 0.00488 µM, OCI-C5x cells, without rucaparib",55.7% (active)
same,viability,"[10]; at 0.00488 µM, OCI-P5x cells, with rucaparib 20 µM, 100% = cells with rucaparib alone",114% (inactive)
same,viability,"[10]; at 0.00488 µM, OCI-P5x cells, without rucaparib",109% (inactive)
same,viability,"[10]; at 0.0195 µM, OCI-C5x cells, with rucaparib 10 µM, 100% = cells with rucaparib alone",19.2% (active)
same,viability,"[10]; at 0.0195 µM, OCI-C5x cells, without rucaparib",17.1% (active)
same,viability,"[10]; at 0.0195 µM, OCI-P5x cells, with rucaparib 20 µM, 100% = cells with rucaparib alone",116% (inactive)
same,viability,"[10]; at 0.0195 µM, OCI-P5x cells, without rucaparib",110% (inactive)
same,viability,"[10]; at 0.0781 µM, OCI-C5x cells, with rucaparib 10 µM, 100% = cells with rucaparib alone",16.3% (active)
same,viability,"[10]; at 0.0781 µM, OCI-C5x cells, without rucaparib",17.6% (active)
same,viability,"[10]; at 0.0781 µM, OCI-P5x cells, with rucaparib 20 µM, 100% = cells with rucaparib alone",118% (inactive)
same,viability,"[10]; at 0.0781 µM, OCI-P5x cells, without rucaparib",111% (inactive)
same,viability,"[10]; at 0.313 µM, OCI-C5x cells, with rucaparib 10 µM, 100% = cells with rucaparib alone",15.6% (active)
same,viability,"[10]; at 0.313 µM, OCI-C5x cells, without rucaparib",19.3% (active)
same,viability,"[10]; at 0.313 µM, OCI-P5x cells, with rucaparib 20 µM, 100% = cells with rucaparib alone",119% (inactive)
same,viability,"[10]; at 0.313 µM, OCI-P5x cells, without rucaparib",111% (inactive)
same,viability,"[10]; at 1.25 µM, OCI-C5x cells, with rucaparib 10 µM, 100% = cells with rucaparib alone",14.5% (active)
same,viability,"[10]; at 1.25 µM, OCI-C5x cells, without rucaparib",17.5% (active)
same,viability,"[10]; at 1.25 µM, OCI-P5x cells, with rucaparib 20 µM, 100% = cells with rucaparib alone",111% (inactive)
same,viability,"[10]; at 1.25 µM, OCI-P5x cells, without rucaparib",116% (inactive)
same,viability,"[10]; at 5 µM, OCI-C5x cells, with rucaparib 10 µM, 100% = cells with rucaparib alone",16.1% (active)
same,viability,"[10]; at 5 µM, OCI-C5x cells, without rucaparib",19.3% (active)
same,viability,"[10]; at 5 µM, OCI-P5x cells, with rucaparib 20 µM, 100% = cells with rucaparib alone",124% (inactive)
same,viability,"[10]; at 5 µM, OCI-P5x cells, without rucaparib",113% (inactive)
same,inhibition,"[11]; at 0.5 µM, stronger effect = higher value",-8.68% (inactive)
same,inhibition,"[11]; measured here: combination with BGB IC20, at 0.005 µM",-6.5%
same,inhibition,"[11]; measured here: combination with BGB IC40, at 0.005 µM",-33.6%
same,inhibition,[11]; [21],2.07%
same,inhibition,"[11]; measured here: combination with cisplatin, at 0.5 µM, stronger effect = higher value",-25.4%
same,inhibition,"[11]; measured here: combination with cisplatin, at 5 µM, stronger effect = higher value",-36.4%
same,inhibition,"[12]; BGB combo, at 5 µM",77.1%
same,inhibition,[12]; at 0.5 µM,77.4% (inactive)
same,inhibition,"[12]; cisplatin combo, at 5 µM",75.6%
same,inhibition,"[12]; measured here: with BGB IC20 combination, at 0.5 µM",75.7%
same,inhibition,"[12]; measured here: with cisplatin IC20 combination, at 0.5 µM",73.8%
same,inhibition,"[12]; single agent, at 5 µM",82.5%
same,inhibition,"[13]; BGB IC20 combo, at 0.005 µM",-19.7%
same,inhibition,"[13]; BGB IC40 combo, at 0.005 µM",-58.4%
same,inhibition,"[13]; BGB IC40 combo, at 0.05 µM",-47.3%
same,inhibition,[13]; at 0.5 µM,-21.4% (inactive)
same,inhibition,"[13]; cisplatin combo, at 0.05 µM",-53.1%
same,inhibition,"[13]; cisplatin combo, at 0.5 µM",-23.4%
same,inhibition,"[13]; cisplatin combo, at 5 µM",-41.1%
same,inhibition,"[13]; measured here: 5 uM single agent, at 5 µM",-8.4%
same,inhibition,[14]; at 0.5 µM,-22.3% (inactive)
same,inhibition,[14]; [21],-24.2%
same,inhibition,"[14]; measured here: combination with cisplatin, at 0.5 µM",-26.4%
same,inhibition,"[14]; measured here: combination with cisplatin, at 5 µM",-6.83%
same,inhibition,[15]; at 0.5 µM,-11% (inactive)
same,inhibition,"[15]; measured here: with BGB IC20, at 0.5 µM",-19.6%
same,inhibition,"[15]; measured here: with BGB IC20, at 5 µM",-9.72%
same,inhibition,"[15]; measured here: with cisplatin IC20, at 0.5 µM",-17.6%
same,inhibition,"[15]; measured here: with cisplatin IC20, at 5 µM",2.95%
same,inhibition,"[15]; single agent, at 5 µM",10.6%
same,inhibition,[16]; at 0.5 µM,54.5% (inactive)
same,inhibition,"[16]; measured here: combination with BGB at IC20, at 0.5 µM",35.1%
same,inhibition,"[16]; measured here: combination with cisplatin at IC20, at 0.5 µM",62.3%
same,inhibition,[17]; at 0.5 µM,78.5% (inactive)
same,inhibition,"[17]; measured here: combo with BGB at IC20, at 0.5 µM",71.9%
same,inhibition,"[17]; measured here: combo with cisplatin at IC20, at 0.5 µM",79.7%
CC(=O)Oc1ccccc1C(=O)O,outcome,[1],inactive
same,outcome,[2],inactive
same,outcome,[3],inactive
same,outcome,[4],inactive
same,outcome,[5],inactive
same,z-score,[6]; [19],-0.282 (inactive) and -0.31 (inactive) and 0.455 (inactive)
same,z-score,[6]; [20],0.817 and -0.843 and -0.759
same,remaining NAD,[7],10 nM (inactive)
same,luciferase signal,[8],92 AU (inactive)
same,z-score,[9],0.51 (inactive) and 0.115 (inactive)
CCOC(=O)C(C)(C)Oc1ccc(Cl)cc1,outcome,[1],inactive
same,outcome,[2],inactive
same,outcome,[3],inactive
same,outcome,[4],inactive
same,fold fluorescence,[18],5.04 (inactive)
same,outcome,[5],inactive
same,z-score,[6]; [19],0.307 (inactive) and -1.09 (inactive)
same,z-score,[6]; [20],-0.506 and -1.36
same,remaining NAD,[7],10 nM (inactive)
same,luciferase signal,[8],44 AU (inactive)
same,z-score,[9],0.15 (inactive) and 0.675 (inactive)
COc1ccc(C2CNC(=O)C2)cc1OC1CCCC1 (configuration not stated),outcome,[1],inactive
same,outcome,[2],inactive
same,outcome,[3],inactive
same,outcome,[4],inactive
same,fold fluorescence,[18],10.1 [at 181.6 µM] (inactive)
same,outcome,[5],inactive
same,remaining NAD,[7],10 nM (inactive)
same,luciferase signal,[8],72 AU (inactive)
CCOC(=O)c1ncn2c1CN(C)C(=O)c1cc(F)ccc1-2,outcome,[1],inactive
same,outcome,[2],inactive
same,outcome,[3],inactive
same,outcome,[4],inactive
same,outcome,[5],inactive
same,z-score,[6]; [19],0.109 (inactive) and 0.0778 (inactive)
same,z-score,[6]; [20],0.977 and -0.775
same,remaining NAD,[7],10 nM (inactive)
same,luciferase signal,[8],60 AU (inactive)
N[C@@H](Cc1ccc(O)c(O)c1)C(=O)O,outcome,[1],inactive
same,outcome,[2],inactive
same,outcome,[3],inactive
same,outcome,[4],inactive
same,outcome,[5],inactive
same,z-score,[6]; [19],-0.394 (inactive) and -0.26 (inactive)
same,z-score,[6]; [20],0.117 and -1.12
same,remaining NAD,[7],10 nM (inactive)
same,luciferase signal,[8],72 AU (inactive)
same,z-score,[9],-0.965 (inactive) and -1.59 (inactive)
